# From PubChem BioAssay
# Activity calls are given as the source filed them.
# Tests used:
# [1] = E. coli DRC41 culture turbidity changes, primary screen, E. coli filamentation inducer project, strain DRC41, OD650, 48 h (AID 1152);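 note: E. coli MC1000 strain DRC41 lacking acrAB efflux pump and sulA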; details: E. coli DRC41 (acrAB sulA), higher = more signal, called active from +8 up or from −8 down
# [2] = small-molecule binders of probe aLefty1, primary screen, biochemical, small-molecule microarray, 635/667 nm fluorescence (AID 1153); details: higher = more signal;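 note: score merges spot fluorescence with signal-to-noise ratio from the scanned slide images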
# [3] = PSAC antagonists in infected red cells, primary screen, cell-based, P. falciparum Indochina, OD700, 1 h (AID 1154); details: P. falciparum Indochina infected RBC osmotic lysis, higher = more signal, called active from +8 up or from −8 down
# [4] = PSAC antagonists in infected red cells, primary screen, cell-based, P. falciparum Indochina, OD700, 2 h (AID 1155);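 note: lysis reports solute entry through the parasite surface anion channel PSAC; channel blockers reduce lysis of infected cells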; details: P. falciparum Indochina infected erythrocytes, osmotic lysis OD700; higher = more signal, called active from +8 up or from −8 down
# [5] = osmotic lysis modulators in infected erythrocytes, primary screen, PSAC antagonist project, cell-based, P. falciparum Indochina, OD700, 3 h (AID 1156); details: higher = more signal, called active from +8 up or from −8 down
# [6] = PSAC antagonists in infected red cells, primary screen, cell-based, P. falciparum Indochina, OD700, 18 h (AID 1157); details: P. falciparum Indochina infected erythrocytes, osmotic lysis OD700, 18 h; higher = more signal, called active from +8 up or from −8 down
# [7] = modulators of S6 phosphorylation in cells, primary screen, cell-based, A549, cytoblot, luminescence, serum-stimulated (AID 1158); details: A549 phospho-S6 cytoblot, 5 h, higher = more signal;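 note: serum-stimulated A549 lung adenocarcinoma cells; signal is phosphorylated S6 detected by cytoblot immunostaining with HRP secondary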
# [8] = biological target: NADPH oxidase 2 (Homo sapiens) (UniProt P04839); assay: NOX2-dependent H2O2 signal modulators, primary screen, NOX inhibitor project, cell-based, HEK293-NOX2, PMA-stimulated, Amplex Red fluorescence (AID 1159); details: 45 min, higher = more signal, called active from +8 up or from −8 down; note: test concentration not given here
# [9] = biological target: NADPH oxidase 4 (Homo sapiens) (UniProt Q9NPH5); assay: NOX4-dependent H2O2 signal modulators, primary screen, NOX inhibitor project, cell-based, HEK293-NOX4, tetracycline-induced, Amplex Red fluorescence (AID 1160); details: 45 min, higher = more signal, called active from +8 up or from −8 down
# [10] = biological target: NADPH oxidase 5 (Homo sapiens) (UniProt Q96PH1); assay: NOX5-dependent H2O2 signal modulators, primary screen, NOX inhibitor project, cell-based, HEK293-NOX5, Amplex Red fluorescence (AID 1161); details: HEK293-NOX5, ionomycin, 45 min, higher = more signal
# [11] = A549 cell viability effects, profiling panel, calcein-AM fluorescence, 48 h, basal (AID 1162); details: higher = more signal; note: test concentration not given here
# [12] = adipocyte viability effects, profiling panel, cell-based, 3T3-L1 adipocytes, calcein-AM fluorescence, 48 h, basal (AID 1163); details: 3T3-L1 adipocytes viability, higher = more signal; note: test concentration not given here
# [13] = HepG2 cell viability effects, profiling panel, calcein-AM fluorescence, 48 h, basal (AID 1164); details: higher = more signal; note: test concentration not given here
# [14] = MM1S cell viability effects, profiling panel, calcein-AM fluorescence, 48 h, basal (AID 1165); details: higher = more signal;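 note: viability of MM1S multiple myeloma cells under basal unstimulated conditions; test concentration not given here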
# [15] = basal RPMI8226 viability, no added stimulus, profiling panel, cell-based, calcein-AM fluorescence, 48 h, PK04 Diversity Set (AID 1166); details: RPMI8226 myeloma viability, higher = more signal;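 note: cells grown under basal conditions without added stimulus; test concentration not given here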
# [16] = basal HepG2 mitochondrial membrane potential changes, profiling panel, cell-based, JC-1 fluorescence, 24 h, 100 nL compound (AID 1167); details: higher = more signal; note: test concentration not given here
# [17] = basal 3T3-L1 adipocyte mitochondrial potential changes, profiling panel, cell-based, JC-1 fluorescence, 3T3-L1 adipocytes, 24 h, 100 nL compound (AID 1168); details: JC-1 mitochondrial fluorescence, higher = more signal, called active from +8 up or from −8 down; note: test concentration not given here
# [18] = basal RPMI8226 mitochondrial membrane potential changes, profiling panel, cell-based, JC-1 fluorescence, 24 h, 100 nL compound (AID 1169); details: RPMI8226 myeloma, JC-1 mitochondrial potential fluorescence, higher = more signal; note: test concentration not given here
# [19] = basal MM1S mitochondrial membrane potential changes, profiling panel, cell-based, JC-1 fluorescence, 24 h, 100 nL compound (AID 1170); details: higher = more signal; note: test concentration not given here
# [20] = A549 lung cancer cell viability effects, profiling panel, resazurin fluorescence, 24 h, PK04 Diversity Set (AID 1171); details: higher = more signal, called active from +8 up or from −8 down; note: test concentration not given here
# NADPH oxidase 5 (Homo sapiens), sequence (Q96PH1 whole entry, looked up): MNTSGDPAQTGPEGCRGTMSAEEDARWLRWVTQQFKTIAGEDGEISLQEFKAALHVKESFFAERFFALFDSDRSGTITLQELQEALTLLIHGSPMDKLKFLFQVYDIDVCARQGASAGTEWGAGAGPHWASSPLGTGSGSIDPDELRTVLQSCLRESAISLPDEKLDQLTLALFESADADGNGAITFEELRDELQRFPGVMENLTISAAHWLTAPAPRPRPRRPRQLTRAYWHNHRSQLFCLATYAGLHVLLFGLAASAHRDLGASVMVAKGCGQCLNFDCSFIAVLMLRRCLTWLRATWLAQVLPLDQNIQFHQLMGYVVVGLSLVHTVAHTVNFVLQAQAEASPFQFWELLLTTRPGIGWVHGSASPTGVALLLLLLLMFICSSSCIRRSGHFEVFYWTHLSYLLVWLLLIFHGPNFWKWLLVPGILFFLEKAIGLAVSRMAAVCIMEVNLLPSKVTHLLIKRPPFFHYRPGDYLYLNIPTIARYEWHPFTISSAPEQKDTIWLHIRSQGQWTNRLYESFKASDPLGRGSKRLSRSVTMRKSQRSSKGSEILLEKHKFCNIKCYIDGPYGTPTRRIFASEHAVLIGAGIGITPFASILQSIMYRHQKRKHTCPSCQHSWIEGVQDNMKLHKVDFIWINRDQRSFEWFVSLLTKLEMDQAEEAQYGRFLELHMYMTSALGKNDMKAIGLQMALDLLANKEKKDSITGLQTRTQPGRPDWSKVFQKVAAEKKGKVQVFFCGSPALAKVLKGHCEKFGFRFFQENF
# NADPH oxidase 4 (Homo sapiens), sequence (Q9NPH5 whole entry, looked up): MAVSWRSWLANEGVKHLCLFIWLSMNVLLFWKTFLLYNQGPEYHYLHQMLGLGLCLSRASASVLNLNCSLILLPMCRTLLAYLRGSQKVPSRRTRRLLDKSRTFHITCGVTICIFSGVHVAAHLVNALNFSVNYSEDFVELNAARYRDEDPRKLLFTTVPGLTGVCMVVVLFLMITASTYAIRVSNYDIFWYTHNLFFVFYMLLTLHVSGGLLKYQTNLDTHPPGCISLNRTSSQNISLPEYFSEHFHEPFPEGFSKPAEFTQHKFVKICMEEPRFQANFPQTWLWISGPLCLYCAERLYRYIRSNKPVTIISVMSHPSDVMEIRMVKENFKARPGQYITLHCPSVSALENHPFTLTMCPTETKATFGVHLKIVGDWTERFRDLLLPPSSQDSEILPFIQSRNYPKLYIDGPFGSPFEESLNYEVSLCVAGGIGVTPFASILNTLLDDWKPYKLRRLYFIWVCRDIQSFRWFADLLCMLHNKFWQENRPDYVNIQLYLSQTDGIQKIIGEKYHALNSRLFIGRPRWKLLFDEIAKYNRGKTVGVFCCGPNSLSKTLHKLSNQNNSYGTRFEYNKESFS
# NADPH oxidase 2 (Homo sapiens), sequence (P04839 whole entry, looked up): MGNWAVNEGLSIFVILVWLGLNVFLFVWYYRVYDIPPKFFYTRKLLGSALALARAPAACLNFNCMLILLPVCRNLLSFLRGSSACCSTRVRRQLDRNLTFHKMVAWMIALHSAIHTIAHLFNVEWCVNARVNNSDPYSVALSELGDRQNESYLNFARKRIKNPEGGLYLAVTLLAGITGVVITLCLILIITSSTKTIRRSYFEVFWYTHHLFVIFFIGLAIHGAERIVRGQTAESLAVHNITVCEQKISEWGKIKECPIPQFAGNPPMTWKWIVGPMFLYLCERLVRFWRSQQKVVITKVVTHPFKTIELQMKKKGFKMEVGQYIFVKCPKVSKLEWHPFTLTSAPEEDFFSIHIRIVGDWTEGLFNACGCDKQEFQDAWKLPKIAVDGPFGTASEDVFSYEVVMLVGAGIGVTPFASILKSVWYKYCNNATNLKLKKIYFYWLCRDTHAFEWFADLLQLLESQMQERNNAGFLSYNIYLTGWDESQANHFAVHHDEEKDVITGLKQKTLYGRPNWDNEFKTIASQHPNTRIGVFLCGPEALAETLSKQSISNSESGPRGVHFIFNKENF
SMILES,z-score [1],composite z-score [2],z-score [3],z-score [4],z-score [5],z-score [6],z-score [7],z-score [8],z-score [9],z-score [10],z-score [11],z-score [12],z-score [13],z-score [14],z-score [15],z-score [16],z-score [17],z-score [18],z-score [19],z-score [20]
CCCCC(=C=CC[C@H](O)c1cccc(OCCO)c1)C[C@H](O)c1ccccn1,1.81 (inactive),-0.272,13.6 (active),0.938 (inactive),1.09 (inactive),-0.676 (inactive),1.54,-1.12 (inactive),-0.337 (inactive),-1.75,1.35,1.2,1.3,-0.497,1.43,1.17,-1.63 (inactive),0.0444,-1.1,2.05 (inactive)
COc1ccc([Si](C)(C)[C@@H]2[C@@H](CC(=O)N3CCC[C@H]3CO)O[C@]3(C(=O)N(Cc4cccc(I)c4)c4ccccc43)[C@H]2C)cc1,-0.423 (inactive),-0.111,6.47 (inactive),0.966 (inactive),1.39 (inactive),0.917 (inactive),2.02,2.97 (inactive),0.91 (inactive),4.33,-1.08,1.24,-2.59,-2.92,-4.52,-0.646,-0.0158 (inactive),-1.08,-1.48,-3.17 (inactive)
COCC(=C=CC[C@H](O)c1cccc(OCCO)c1)C[C@H](O)c1cc(Cl)cc(Cl)c1O,0.652 (inactive),0.0012,22.1 (active),5.78 (inactive),0.658 (inactive),1.21 (inactive),0.232,-0.707 (inactive),-0.429 (inactive),-1.25,0.593,-0.317,0.956,-0.967,-0.193,0.277,0.86 (inactive),0.262,-0.931,0.627 (inactive)
CCCC[C@@H]1C[C@H]1[C@@H](NC(=O)c1cccnc1)c1ccc(Cl)cc1,-3.66 (inactive),-0.321,2.29 (inactive),1.51 (inactive),0.395 (inactive),1.03 (inactive),0.348,-0.56 (inactive),-1.3 (inactive),0.715,-1.01,-1.38,-0.114,-2.05,-3.56,1.06,-0.307 (inactive),-0.249,-1.62,1.56 (inactive)
COCCCNC(=O)[C@]1(Cc2ccccc2)N=C(c2ccc(OCCCO)cc2)O[C@@H]1c1ccccc1CN=[N+]=[N-],1.41 (inactive),0.401,27.1 (active),18.1 (active),1.44 (inactive),2.62 (inactive),2.35,-0.158 (inactive),1.26 (inactive),2.44,1.16,0.52,1.57,-0.488,-2.52,2.15,-0.0892 (inactive),-0.985,-0.712,-1.43 (inactive)
COc1ccc(C(O)C2C=CC3C(=O)N(C)C(=O)C3N2NC(=O)OC(C)(C)C)c2ccccc12 (stereo not given),-1.17 (inactive),0.445,1.9 (inactive),1.09 (inactive),0.0084 (inactive),1.2 (inactive),-1.16,-0.674 (inactive),-1.92 (inactive),0.384,-0.844,-0.769,-1.99,0.18,-0.463,-2.62,0.549 (inactive),0.674,0.932,1.94 (inactive)
COC(=O)C(CC#Cc1ccc2c(c1)[C@]1(C(=O)N2)[C@H](c2ccc(O)cc2)N2[C@H](c3ccccc3)[C@H](c3ccccc3)OC(=O)[C@H]2[C@@H]1C(=O)N1CCN(c2ncccn2)CC1)C(=O)OC,0.347 (inactive),0.027,5.42 (inactive),0.658 (inactive),1.93 (inactive),0.515 (inactive),0.355,1.91 (inactive),0.857 (inactive),1.54,-0.112,-0.274,0.9,-2.43,-4.48,-0.758,0.999 (inactive),-1.07,-2.02,-0.558 (inactive)
CN(C)CCCCCCNC(=O)[C@@H]1C[C@@H]2C(=O)N[C@@H](CCCC[N+](C)(C)C)C(=O)N2[C@@H]1c1ccc(O)cc1,-0.3 (inactive),-0.612,1.59 (inactive),-0.375 (inactive),-0.604 (inactive),0.0077 (inactive),-0.607,-1.47 (inactive),-0.773 (inactive),-1.4,-0.974,0.334,-0.646,-1.51,0.131,-0.108,-0.302 (inactive),0.185,-0.313,-0.994 (inactive)
CN(C)CCCC[C@@H]1NC(=O)[C@H]2C[C@@H](C(=O)NCCCCCN)[C@@H](c3cccc(OCCO)c3)N2C1=O,0.675 (inactive),1.28,1.9 (inactive),0.112 (inactive),-1.16 (inactive),0.129 (inactive),0.204,0.653 (inactive),0.222 (inactive),1.52,0.227,0.167,-0.42,-1.44,0.537,1.28,1.18 (inactive),0.51,1.26,0.123 (inactive)
O=C1C2C=CC(C(O)C=Cc3ccc([N+](=O)[O-])cc3)N(n3cnnc3)C2C(=O)N1Cc1ccccc1 (stereo not given),-0.892 (inactive),0.406,4.59 (inactive),1.03 (inactive),0.956 (inactive),0.83 (inactive),-0.584,-0.526 (inactive),-0.711 (inactive),-0.3,-0.915,0.0646,-0.129,-0.232,-1.03,-1.07,-0.566 (inactive),0.646,-0.178,0.367 (inactive)
COc1ccc(NC(=O)O[C@H]2[C@H](OC(=O)c3cc4ccccc4[nH]3)[C@@H](OC(=O)c3cc4ccccc4[nH]3)[C@@H](OC)O[C@@H]2CO)cc1,0.799 (inactive),-0.0529,2.35 (inactive),-0.529 (inactive),0.52 (inactive),-0.955 (inactive),1.22,-3.65 (inactive),-1.18 (inactive),-4.46,0.349,0.203,0.825,-0.699,0.422,0.923,1.93 (inactive),0.168,-0.117,-1.92 (inactive)
O=C(CS)NCCCCCNC(=O)[C@@H]1C[C@@H]2C(=O)NCC(=O)N2[C@@H]1c1ccc(O)cc1,1.6 (inactive),-0.101,0.802 (inactive),0.0605 (inactive),-0.194 (inactive),0.179 (inactive),-0.259,1.18 (inactive),-0.584 (inactive),1.67,0.347,0.136,-1.19,-0.403,-0.727,1.14,-0.00814 (inactive),0.852,0.158,-1.31 (inactive)
C=C(C(=O)CC[C@H](OC(C)=O)c1ccccc1OCCO)C(C)C,0.0974 (inactive),-0.147,2.27 (inactive),2.54 (inactive),-4.78 (inactive),-0.431 (inactive),0.66,-5.71 (inactive),-2.22 (inactive),-3.36,-2.33,-0.375,-3.04,-0.899,-1.94,-0.892,1.99 (inactive),-0.621,-1.19,-2.7 (inactive)
C=CCOC(=O)[C@H]1[C@@H]2C(=O)O[C@@H](c3ccccc3)[C@@H](c3ccccc3)N2[C@@H](c2ccc(OCCOC(=O)[C@@H]3C[C@@H]4C(=O)N5CCC[C@H]5C(=O)N4[C@@H]3c3cccc(OCCO)c3)cc2)[C@]12C(=O)Nc1ccc(I)cc12,-0.811 (inactive),1.53,4.52 (inactive),2.5 (inactive),1.25 (inactive),1.5 (inactive),-0.679,1.86 (inactive),0.833 (inactive),1.49,-1.06,0.997,-0.649,-0.349,0.206,-0.689,1.19 (inactive),-0.643,-0.959,-0.476 (inactive)
COCCOC(=O)N1C(=O)[C@@]2(c3cc(C#CCCO)ccc31)[C@H](c1ccc(OCCO)cc1)N1[C@H](c3ccccc3)[C@H](c3ccccc3)OC(=O)[C@H]1[C@@H]2C(N)=O,0.391 (inactive),0.0329,12.1 (active),2.16 (inactive),0.136 (inactive),0.932 (inactive),-0.296,1.93 (inactive),-0.511 (inactive),0.419,0.617,0.435,1.35,-0.109,-0.804,-0.72,-0.456 (inactive),-0.899,-0.0462,0.215 (inactive)
CCCNC(=O)[C@@]1(Sc2ccc(C)cc2)CC(=O)N(Cc2ccccc2C(F)(F)F)[C@@H]1c1ccc(CO)cc1I,0.0676 (inactive),0.0999,5.14 (inactive),0.0162 (inactive),0.378 (inactive),-1.95 (inactive),2.26,0.781 (inactive),-2 (inactive),-0.0781,-0.567,1.12,-1.14,-2.3,-2.56,-0.453,-1.02 (inactive),-0.355,-1.78,0.821 (inactive)
CO[C@H]1O[C@H](CO)[C@@H](OC(=O)Nc2ccc(Oc3ccccc3)cc2)[C@H](OC(=O)Nc2ccc3c(c2)OCO3)[C@@H]1OC(=O)Nc1ccc2c(c1)OCO2,0.599 (inactive),0.0751,12.3 (active),2.93 (inactive),0.403 (inactive),1.7 (inactive),0.377,1.24 (inactive),-0.397 (inactive),-0.967,-0.882,-0.132,-0.845,-2.21,-1.74,-0.594,1.02 (inactive),-0.48,-0.751,-1.29 (inactive)
CN1C(=O)C2C=CC(C(O)c3ccc(F)cc3)N(N(c3ccccc3)c3ccccc3)C2C1=O (stereo not given),-1.46 (inactive),-0.483,0.362 (inactive),1.27 (inactive),0.39 (inactive),1.17 (inactive),-1.16,-0.948 (inactive),-1.82 (inactive),-1.39,-0.631,-2.01,0.153,0.0431,-0.462,-1.03,-0.802 (inactive),0.399,-1.03,-0.867 (inactive)
